{"source": "PubChem BioAssay", "key": {"[1]": {"assay": "compounds binding Alexa647 anti-His antibody – biochemical, small-molecule microarray, 635 nm fluorescence, artefact control for SMM control protein annotation, primary screen (AID 1128);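 further: score merges feature fluorescence with signal-to-noise for each printed compound spot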", "conditions": "higher = more signal"}, "[2]": {"system": "Human papillomavirus type 1a E7 protein (residues 1-88)", "assay": "HPV1a E7 small-molecule binders, primary screen, biochemical, small-molecule microarray, residues 1-88, 635 nm (AID 1129)", "conditions": "small-molecule microarray binding, fluorescence 635 nm; higher = more signal"}, "[3]": {"biological_target": "Focal adhesion kinase 1 (Homo sapiens) (UniProt Q05397)", "sequence (Q05397 whole entry, looked up)": "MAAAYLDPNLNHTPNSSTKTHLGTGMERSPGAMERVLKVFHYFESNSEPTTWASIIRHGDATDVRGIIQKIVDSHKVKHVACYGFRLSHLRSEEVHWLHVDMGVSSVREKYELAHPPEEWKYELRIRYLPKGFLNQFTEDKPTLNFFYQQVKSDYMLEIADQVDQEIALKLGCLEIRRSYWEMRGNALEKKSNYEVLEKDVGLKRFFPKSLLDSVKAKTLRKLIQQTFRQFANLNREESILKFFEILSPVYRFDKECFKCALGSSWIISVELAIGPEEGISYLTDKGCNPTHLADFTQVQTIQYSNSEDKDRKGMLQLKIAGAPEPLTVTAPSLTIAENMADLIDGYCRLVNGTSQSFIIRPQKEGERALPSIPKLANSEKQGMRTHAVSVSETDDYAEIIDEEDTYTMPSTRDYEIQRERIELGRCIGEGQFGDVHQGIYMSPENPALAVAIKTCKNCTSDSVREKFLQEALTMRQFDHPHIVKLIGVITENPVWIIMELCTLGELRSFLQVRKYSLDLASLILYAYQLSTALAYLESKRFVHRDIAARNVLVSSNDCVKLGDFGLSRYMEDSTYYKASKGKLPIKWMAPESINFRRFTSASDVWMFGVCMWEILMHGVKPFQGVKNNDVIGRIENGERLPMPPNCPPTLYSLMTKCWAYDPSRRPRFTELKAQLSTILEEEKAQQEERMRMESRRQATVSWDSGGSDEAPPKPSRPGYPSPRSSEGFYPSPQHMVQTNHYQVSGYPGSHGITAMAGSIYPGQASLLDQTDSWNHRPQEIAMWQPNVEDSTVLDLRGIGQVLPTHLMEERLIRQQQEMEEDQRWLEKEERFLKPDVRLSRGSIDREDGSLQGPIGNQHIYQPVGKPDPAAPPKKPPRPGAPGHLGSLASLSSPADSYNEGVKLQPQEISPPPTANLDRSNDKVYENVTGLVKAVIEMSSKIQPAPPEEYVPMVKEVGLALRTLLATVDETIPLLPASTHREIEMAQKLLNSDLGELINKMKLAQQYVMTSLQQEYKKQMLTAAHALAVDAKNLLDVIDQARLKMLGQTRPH", "assay": "PTK2 protein binding on printed compound slides – biochemical, small-molecule microarray, 635/667 nm fluorescence, BSA, DTT, primary screen (AID 1130);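 further: composite of spot emission at 667 nm and signal to noise over triplicate slides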", "conditions": "635 nm fluorescence, higher = more signal"}, "[4]": {"system": "Fibrinogen (Alexa647-labelled)", "assay": "Alexa647-fibrinogen binding to printed small molecules – biochemical, small-molecule microarray, 635/667 nm fluorescence, artefact control for SMM control-protein annotation, profiling panel (AID 1131);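 further: z-score merges 667 nm fluorescence with per-spot signal-to-noise over triplicate slides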", "conditions": "fibrinogen-A647 binding fluorescence, higher = more signal"}, "[5]": {"biological_target": "Follistatin (Homo sapiens) (UniProt P19883)", "sequence (P19883 whole entry, looked up)": "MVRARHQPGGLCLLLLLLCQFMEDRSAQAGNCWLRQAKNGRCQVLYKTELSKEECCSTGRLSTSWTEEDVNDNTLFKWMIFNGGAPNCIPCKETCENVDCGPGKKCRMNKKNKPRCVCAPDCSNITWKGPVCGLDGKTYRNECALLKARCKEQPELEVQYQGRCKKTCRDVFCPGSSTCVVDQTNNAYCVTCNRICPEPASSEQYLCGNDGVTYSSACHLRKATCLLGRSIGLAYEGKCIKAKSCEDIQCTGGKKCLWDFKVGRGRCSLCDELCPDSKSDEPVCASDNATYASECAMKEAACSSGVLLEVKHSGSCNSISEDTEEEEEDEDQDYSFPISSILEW", "assay": "FST protein binding to printed compounds – biochemical, small-molecule microarray, 635/667 nm fluorescence, primary screen (AID 1132)", "conditions": "635 nm fluorescence, higher = more signal"}, "[6]": {"biological_target": "Fibroblast growth factor 2 (Homo sapiens) (UniProt P09038)", "sequence (P09038 whole entry, looked up)": "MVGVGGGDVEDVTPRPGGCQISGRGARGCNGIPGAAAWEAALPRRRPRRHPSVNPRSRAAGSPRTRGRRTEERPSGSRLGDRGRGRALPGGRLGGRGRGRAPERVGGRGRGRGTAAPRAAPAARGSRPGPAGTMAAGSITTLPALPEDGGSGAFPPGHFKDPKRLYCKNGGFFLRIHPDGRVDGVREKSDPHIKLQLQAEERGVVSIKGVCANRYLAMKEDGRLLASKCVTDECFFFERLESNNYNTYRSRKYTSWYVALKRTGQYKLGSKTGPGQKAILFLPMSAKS", "assay": "basic fibroblast growth factor binding to printed compounds – biochemical, small-molecule microarray, 635/667 nm fluorescence, primary screen (AID 1133)", "conditions": "FGF2, fluorescence 635/667, higher = more signal"}, "[7]": {"assay": "JC-1 mitochondrial potential readout, lung cancer cells – cell-based, A549, JC-1 fluorescence, basal, 24 h, 100 nL, profiling panel (AID 1138);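 further: A549 lung adenocarcinoma cells under basal conditions with no added stimulus; test concentration not given here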", "conditions": "higher = more signal"}, "Lefty1": {"system": "Lefty1", "assay": "Lefty1 protein binding to printed compounds – biochemical, small-molecule microarray, 635/667 nm fluorescence, primary screen (AID 1139)", "conditions": "fluorescence 635/667, higher = more signal"}, "[8]": {"system": "wheat germ agglutinin (Triticum aestivum), Alexa647-labelled", "assay": "Alexa647-WGA lectin binding to printed small molecules – biochemical, small-molecule microarray, 635/667 nm fluorescence, artefact control for SMM control-protein annotation, profiling panel (AID 1140);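 further: score merges 667 nm feature emission with signal to noise over triplicate slides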", "conditions": "WGA-A647 binding, 635 nm fluorescence, higher = more signal"}, "[9]": {"biological_target": "Luciferin 4-monooxygenase (Photinus pyralis) (UniProt P08659)", "sequence (P08659 whole entry, looked up)": "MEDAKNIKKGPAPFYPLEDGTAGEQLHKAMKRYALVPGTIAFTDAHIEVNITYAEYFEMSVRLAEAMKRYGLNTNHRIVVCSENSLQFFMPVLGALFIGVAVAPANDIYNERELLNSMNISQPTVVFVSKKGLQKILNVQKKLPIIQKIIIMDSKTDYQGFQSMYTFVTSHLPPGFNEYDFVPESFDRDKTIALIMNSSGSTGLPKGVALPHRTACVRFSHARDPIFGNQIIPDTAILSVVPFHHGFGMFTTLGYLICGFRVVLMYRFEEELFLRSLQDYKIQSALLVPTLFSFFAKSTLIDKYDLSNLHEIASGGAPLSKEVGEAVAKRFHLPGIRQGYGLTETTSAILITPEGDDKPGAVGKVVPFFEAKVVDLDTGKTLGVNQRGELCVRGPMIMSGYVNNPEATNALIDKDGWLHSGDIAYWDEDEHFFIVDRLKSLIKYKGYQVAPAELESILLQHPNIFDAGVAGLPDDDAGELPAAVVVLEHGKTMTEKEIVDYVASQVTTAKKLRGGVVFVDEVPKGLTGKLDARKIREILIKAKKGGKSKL", "assay": "inhibition of purified Photinus pyralis luciferase – biochemical, luminescence, purified enzyme, 2006 set, primary screen (AID 1141);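 further: cell-free assay with purified firefly luciferase at 100 ng per well in PBS; test concentration not given here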", "conditions": "purified firefly luciferase, SteadyGlo luminescence, 30 min; higher = more signal, called active from +8 up or from −8 down"}}, "note": "Activity calls are given as the source filed them."}
{"smiles": "CCc1cc2c(nc1CC)CCN(CCC(C)=NOC[C@@H](O)[C@H]1O[C@@H]3OC(C)(C)O[C@@H]3[C@H]1O)C2", "values": [{"measurement": "composite z-score", "setting": "[1]", "value": 0.29}, {"measurement": "composite z-score", "setting": "[2]", "value": -0.0321}, {"measurement": "composite z-score", "setting": "[3]", "value": -0.113}, {"measurement": "composite z-score", "setting": "[4]", "value": 0.572}, {"measurement": "composite z-score", "setting": "[5]", "value": 0.187}, {"measurement": "composite z-score", "setting": "[6]", "value": 0.106}, {"measurement": "z-score", "setting": "[7]", "value": 0.489}, {"measurement": "composite z-score", "setting": "Lefty1", "value": 0.446}, {"measurement": "composite z-score", "setting": "[8]", "value": 0.878}, {"measurement": "z-score", "setting": "[9]", "value": "-0.0353 (inactive)"}]}
{"smiles": "O=C1[C@H]2[C@H]3[C@H](O)[C@H](O)CC(=NOCc4ccccc4)[C@H]3CC[C@H]2C(=O)N1C[C@@H]1CCCO1", "values": [{"measurement": "composite z-score", "setting": "[1]", "value": 0.216}, {"measurement": "composite z-score", "setting": "[2]", "value": 0.586}, {"measurement": "composite z-score", "setting": "[3]", "value": -0.0074}, {"measurement": "composite z-score", "setting": "[4]", "value": 0.953}, {"measurement": "composite z-score", "setting": "[5]", "value": 0.393}, {"measurement": "composite z-score", "setting": "[6]", "value": 1.12}, {"measurement": "z-score", "setting": "[7]", "value": -0.877}, {"measurement": "composite z-score", "setting": "Lefty1", "value": 0.249}, {"measurement": "composite z-score", "setting": "[8]", "value": 0.352}, {"measurement": "z-score", "setting": "[9]", "value": "0.949 (inactive)"}]}
{"smiles": "CC(C)NC(=O)[C@@H]1c2ccccc2C(=O)N(CC23CC4CC(CC(C4)C2)C3)[C@H]1c1ccc(CO)cc1", "values": [{"measurement": "composite z-score", "setting": "[1]", "value": 0.526}, {"measurement": "composite z-score", "setting": "[2]", "value": 1.23}, {"measurement": "composite z-score", "setting": "[3]", "value": 0.417}, {"measurement": "composite z-score", "setting": "[4]", "value": 0.973}, {"measurement": "composite z-score", "setting": "[5]", "value": 1.35}, {"measurement": "composite z-score", "setting": "[6]", "value": 0.615}, {"measurement": "z-score", "setting": "[7]", "value": 0.689}, {"measurement": "composite z-score", "setting": "Lefty1", "value": 0.822}, {"measurement": "composite z-score", "setting": "[8]", "value": 0.298}, {"measurement": "z-score", "setting": "[9]", "value": "0.892 (inactive)"}]}
{"smiles": "O=C1C[C@@H](O)[C@@H](O)[C@@H]2[C@@H]3C(=O)N(Cc4ccc5c(c4)OCO5)C(=O)[C@@H]3CC[C@@H]12", "values": [{"measurement": "composite z-score", "setting": "[1]", "value": -0.0619}, {"measurement": "composite z-score", "setting": "[2]", "value": 0.459}, {"measurement": "composite z-score", "setting": "[3]", "value": 0.0309}, {"measurement": "composite z-score", "setting": "[4]", "value": 0.197}, {"measurement": "composite z-score", "setting": "[5]", "value": 0.499}, {"measurement": "composite z-score", "setting": "[6]", "value": 0.507}, {"measurement": "z-score", "setting": "[7]", "value": 0.481}, {"measurement": "composite z-score", "setting": "Lefty1", "value": 0.549}, {"measurement": "composite z-score", "setting": "[8]", "value": -0.107}, {"measurement": "z-score", "setting": "[9]", "value": "-0.786 (inactive)"}]}
{"smiles": "CC(C)(C)N1C(=O)[C@H]2[C@H]3[C@H](O)[C@H](O)CC(=NOCc4ccccc4)[C@@H]3CC[C@H]2C1=O", "values": [{"measurement": "composite z-score", "setting": "[1]", "value": 0.94}, {"measurement": "composite z-score", "setting": "[2]", "value": 0.808}, {"measurement": "composite z-score", "setting": "[3]", "value": -0.0913}, {"measurement": "composite z-score", "setting": "[4]", "value": 0.921}, {"measurement": "composite z-score", "setting": "[5]", "value": 0.785}, {"measurement": "composite z-score", "setting": "[6]", "value": 0.742}, {"measurement": "z-score", "setting": "[7]", "value": 0.0533}, {"measurement": "composite z-score", "setting": "Lefty1", "value": 0.744}, {"measurement": "composite z-score", "setting": "[8]", "value": 0.441}, {"measurement": "z-score", "setting": "[9]", "value": "-1 (inactive)"}]}
{"smiles": "CO[C@H]1COC(=O)CC=C[C@H](C)[C@@H](NS(=O)(=O)c2ccc(C)cc2)COC(=O)CC=C[C@@H]1C", "values": [{"measurement": "composite z-score", "setting": "[1]", "value": 2.79}, {"measurement": "composite z-score", "setting": "[2]", "value": 0.0835}, {"measurement": "composite z-score", "setting": "[3]", "value": 0.0018}, {"measurement": "composite z-score", "setting": "[4]", "value": 0.0607}, {"measurement": "composite z-score", "setting": "[5]", "value": 0.932}, {"measurement": "composite z-score", "setting": "[6]", "value": 0.585}, {"measurement": "z-score", "setting": "[7]", "value": -0.662}, {"measurement": "composite z-score", "setting": "Lefty1", "value": 0.819}, {"measurement": "composite z-score", "setting": "[8]", "value": -0.0118}, {"measurement": "z-score", "setting": "[9]", "value": "-0.277 (inactive)"}]}
{"smiles": "CC(=O)OC[C@H]1O[C@H](CC=NOC[C@@H](C)[C@H](OCc2ccccc2)C(C)C)C=C[C@@H]1OC(C)=O", "values": [{"measurement": "composite z-score", "setting": "[1]", "value": -1.2}, {"measurement": "composite z-score", "setting": "[2]", "value": 0.284}, {"measurement": "composite z-score", "setting": "[3]", "value": -0.351}, {"measurement": "composite z-score", "setting": "[4]", "value": -0.344}, {"measurement": "composite z-score", "setting": "[5]", "value": 0.264}, {"measurement": "composite z-score", "setting": "[6]", "value": 0.155}, {"measurement": "z-score", "setting": "[7]", "value": -1.02}, {"measurement": "composite z-score", "setting": "Lefty1", "value": 0.752}, {"measurement": "composite z-score", "setting": "[8]", "value": -0.21}, {"measurement": "z-score", "setting": "[9]", "value": "1.34 (inactive)"}]}
{"smiles": "CC(C)=NOCc1cccc(-c2cc(-c3ccccc3)no2)c1", "values": [{"measurement": "composite z-score", "setting": "[1]", "value": 0.545}, {"measurement": "composite z-score", "setting": "[2]", "value": 0.974}, {"measurement": "composite z-score", "setting": "[3]", "value": 0.882}, {"measurement": "composite z-score", "setting": "[4]", "value": 0.464}, {"measurement": "composite z-score", "setting": "[5]", "value": 0.973}, {"measurement": "composite z-score", "setting": "[6]", "value": 0.727}, {"measurement": "z-score", "setting": "[7]", "value": 0.732}, {"measurement": "composite z-score", "setting": "Lefty1", "value": 0.92}, {"measurement": "composite z-score", "setting": "[8]", "value": 0.848}, {"measurement": "z-score", "setting": "[9]", "value": "-0.158 (inactive)"}]}
{"smiles": "CC(=O)O[C@H]1C2=C(C(=O)[C@@H]3O[C@@H]31)[C@H]1C(C)O[C@@H]2[C@@]23C(=O)[C@@H]4O[C@@H]4[C@@H](O)C2=CO[C@H](C)[C@@H]13", "note": "(stereo not given in full)", "values": [{"measurement": "composite z-score", "setting": "[1]", "value": 0.0831}, {"measurement": "composite z-score", "setting": "[2]", "value": 0.154}, {"measurement": "composite z-score", "setting": "[3]", "value": -0.0962}, {"measurement": "composite z-score", "setting": "[4]", "value": -0.735}, {"measurement": "composite z-score", "setting": "[5]", "value": -0.419}, {"measurement": "composite z-score", "setting": "[6]", "value": 0.877}, {"measurement": "z-score", "setting": "[7]", "value": -1.12}, {"measurement": "composite z-score", "setting": "Lefty1", "value": 0.0364}, {"measurement": "composite z-score", "setting": "[8]", "value": -0.933}, {"measurement": "z-score", "setting": "[9]", "value": "0.327 (inactive)"}]}
{"smiles": "CC(CCN1CCCCc2nc(C)c(C)cc21)=NOC(C)CN1CCCCc2nc(C)c(C)cc21", "note": "(stereo not given)", "values": [{"measurement": "composite z-score", "setting": "[1]", "value": 2.37}, {"measurement": "composite z-score", "setting": "[2]", "value": 1.2}, {"measurement": "composite z-score", "setting": "[3]", "value": 0.332}, {"measurement": "composite z-score", "setting": "[4]", "value": 0.911}, {"measurement": "composite z-score", "setting": "[5]", "value": 1.29}, {"measurement": "composite z-score", "setting": "[6]", "value": 1.3}, {"measurement": "z-score", "setting": "[7]", "value": 0.828}, {"measurement": "composite z-score", "setting": "Lefty1", "value": 1.6}, {"measurement": "composite z-score", "setting": "[8]", "value": 1.11}, {"measurement": "z-score", "setting": "[9]", "value": "-0.483 (inactive)"}]}
